The chains are these.
B1: chr14:95709946:95710881:-|three_prime_utr|ENSG00000100721|control|control|control (ssRNA)
RNA: GGGAGUUCUACAGUCCGACGAUCUCUGGGAGGAAUGGACAGACAGAGGAUGAGCUCUACCCAGGGCCUGCAGGACCUGCCUGUAGCCCACUCUGCUCGCCUUAGCACUACCACUCCUGCCAAGGAGGAUUCCAUUUGGCAGAGCAACAGAGGAUUGAGCAUCA
B2: chr5:138873012:138874556:-|CDS|ENSG00000146006|control|control|control (ssRNA)
RNA: GGGAGUUCUACAGUCCGACGAUCUUUAUUAUUUUUAUAGUGUUCAUCUCCAGGAAGUGCUGCCCUCCCACUUUAAGAAGAAUUAGGCAGUGCUCAAUGGUUCAGAACCACAGGCAGCUCCGAUCCCAAACACGACUCCAUAUGCAACAGAGGAUUGAGCAUCA
B3: chr5:72207278:72207408:+|3pUTR|ENSG00000131711|msi1_unk|total|mutant (ssRNA)
RNA: GGGAGUUCUACAGUCCGACGAUCAGAGAACAAUGACCUCAUUUUAUUUUCUAUGUCCGUUAUUUAUUUCAAAAUUAACAUUUCCGUUGAUUUUUGUCUGAUAAGUCUAUGUUUUGCACUGCUAACUAUGAUGAGGGUUUAAAACAACAGAGGAUUGAGCAUCA
B4: chr1:93866283:93869944:-|three_prime_utr|ENSG00000067334|control|control|control (ssRNA)
RNA: GGGAGUUCUACAGUCCGACGAUCUUUAUUUACUUAUUAAAGACGUUUGGAAAACUAACACCAUCAUCUAAAUUAAUUUACCAUAGACUGGCCCUGUUCAUACAGGAAUUUGUAUUUGGAAAAAGUUGAUUUGAGAAUCGAUUACAACAGAGGAUUGAGCAUCA
B5: chr16:30603633:30603734:-|3pUTR|ENSG00000156853|unk|total|mutant (ssRNA)
RNA: GGGAGUUCUACAGUCCGACGAUCGUUAAGUACCACAUUCUCCUCUAAACCUUGCCUACGACAUGUUUAAUACUUCAUCUACACCGCAGCCCUUCAGAUAAUCACAACCACUUUGCCCCCAAGUUUUCAGGUUAAGCCGCAUGACAACAGAGGAUUGAGCAUCA
B6: chr2:32224452:32224765:-|three_prime_utr|ENSG00000091106|control|control|control (ssRNA)
RNA: GGGAGUUCUACAGUCCGACGAUCUCGUGUGAGCAGUGAUGGAUGGCUUGCCUUCAUGGGUGUAUUUGAGAAUCUUAAGCAAUUAGUGUUUUUUGACUUUAGUACUAAAGAAUUUCUACCUGAUCCAGCAUUAGUCAGAAAACUCAACAGAGGAUUGAGCAUCA
B7: ENSG00000198589:be:win_6851|CDS|ENSG00000198589|bound_else_gene|NA|bound_elsewhere_windowed (ssRNA)
RNA: GGGAGUUCUACAGUCCGACGAUCAAGUUCCAAAGUUUCACUAUGGUACUCAUUACUCAACUGCAAGUUUUGUUCUUGCAUGGCUGCUAAGAAUAGAACCCUUUACAACUUAUUUCCUAAAUUUGCAAGGAGGCAAAUUUGAUCCAACAGAGGAUUGAGCAUCA
B8: chr9:15474029:15474130:-|CDS|ENSG00000164985|unk|FALSE|unique (ssRNA)
RNA: GGGAGUUCUACAGUCCGACGAUCAAGAAAAGAGCCGGAUAAAAAAGAGGGGAAGAAAGAAGUUGAAUCAAAAAGGAAAAAUUUAGCUAAAACAGGGGUUACUUCAACCUCCGAUUCUGAAGAAGAAGGAGAUGAUCAAGAAGGCAACAGAGGAUUGAGCAUCA
B9: chr12:57516587:57516808:-|three_prime_utr|ENSG00000175197|control|control|control (ssRNA)
RNA: GGGAGUUCUACAGUCCGACGAUCCCCCCACUUGGGCCACACUACCCACCUUUCCCAGAAGUGGCUACUGACUACCCUCUCACUAGUGCCAAUGAUGUGACCCUCAAUCCCACAUACGCAGGGGGAAGGCUUGGAGUAGACAAACAACAGAGGAUUGAGCAUCA
B10: chr7:80742675:80742739:-|3pUTR|ENSG00000075223|msi1_unk|FALSE|overlapping (ssRNA)
RNA: GGGAGUUCUACAGUCCGACGAUCGUAGCUUGACAAUUCAGUGACUUAAUAUCUAUUCCAUUUGUAUUGUACAUAAAAUUUUCUAGAAAUACACUUUUUUCCAAAGUGUAAGUUUGUGAAUAGAUUUUAGCAUGAUGAAACUGUCAACAGAGGAUUGAGCAUCA
B11: chr5:141515350:141515460:-|3pUTR|ENSG00000131504|msi1_unk|total|mutant (ssRNA)
RNA: GGGAGUUCUACAGUCCGACGAUCCUCAGCUUUCCAUCCCCAGCCCGGAAGAAAGAAUGGCACUCUUGGGCUUGGCCCAGAAUCCGAGUUAUCCGAGCAAGAGAGAGCUCCGGAAGCAUGAGGGCAACUACCGUGAGGCCUUAUCAACAGAGGAUUGAGCAUCA
B12: chr8:103332422:103332528:+|3pUTR|ENSG00000164930|msi1|total|mutant (ssRNA)
RNA: GGGAGUUCUACAGUCCGACGAUCUUUUUUAACAUUCCGAAUAUUACAUUUUGUAUUAUACAGUACCUUUCUCAGACAUUUUGCCGAAUUCAUUUCGGCAGCUCACCCGGAUUUUGCUGAACAUUAAAAAGUGUGACCGCGAUACAACAGAGGAUUGAGCAUCA
B13: chr8:103332422:103332528:+|3pUTR|ENSG00000164930|msi1|FALSE|unique (ssRNA)
RNA: B12 RNA with C36U, C37A, C83U, C84A, C106U, C107A, C136U, C137A
B14: chr5:141515350:141515460:-|3pUTR|ENSG00000131504|msi1_unk|FALSE|overlapping (ssRNA)
RNA: B11 RNA with C44U, C45A, C83U, C84A, C92U, C93A, C109U, C110A, C130U, C131A
B15: chr8:42175261:42175472:-|3pUTR|ENSG00000104368|msi1|total|mutant (ssRNA)
RNA: GGGAGUUCUACAGUCCGACGAUCGUAUUCCUUUUGUGUACAGUGUGUAAAGUGUAAAUCCUUUUUCUUUAUAAACUUCCGAGCCGCAUGAGAGAAUUGUAUCAUUUGAACAACCCGGCUUCAGCAUAUUUACCGCAAUCCAUGCAACAGAGGAUUGAGCAUCA
B16: chr8:42175261:42175472:-|3pUTR|ENSG00000104368|msi1|FALSE|unique (ssRNA)
RNA: B15 RNA with C78U, C79A, C83U, C84A, C114U, C115A, C132U, C133A
B17: chr5:138184526:138184629:+|CDS|ENSG00000112984|unk|FALSE|unique (ssRNA)
RNA: GGGAGUUCUACAGUCCGACGAUCGUGCAUGCCCCACCUAUGCAACUGGGAUUCCCAUCCCUGCACUCGUUCAUCAAGGAACAUAGUCUUCAGGUAUCCCCCAGCUUAGAGAAAGGGGCUAAGGCAGACACAGGCCUUGAUGAUCAACAGAGGAUUGAGCAUCA
B18: chr8:6757792:6757893:+|3pUTR|ENSG00000155189|msi1|FALSE|unique (ssRNA)
RNA: GGGAGUUCUACAGUCCGACGAUCAUUUAUUACAACUUGACAGCUCCAAGCUCUUAUUACUAAAGUAUUUAGUAUCUUGCAGCUAGUUAAUAUUUCAUCUUUUGCUUAUUUCUACAAGUCAGUGAAAUAAAUUGUAUUUAGGAACAACAGAGGAUUGAGCAUCA
B19: chr4:65323451:65323552:-|3pUTR|ENSG00000145242|msi1|total|mutant (ssRNA)
RNA: GGGAGUUCUACAGUCCGACGAUCAUCAAGAAAAAGUACAAUACAGGGUGUAUAUUUAUUUUUUGUGUUAUAAAGUUUACUUUCCGUUGCUCUUCCCGAGAUUAUCCGGUAAUAAAUGUGUAUAUACUGUAUAAUUUGCAAUAUCAACAGAGGAUUGAGCAUCA
B20: chr5:132696315:132696416:-|3pUTR|ENSG00000131437|msi1|FALSE|unique (ssRNA)
RNA: GGGAGUUCUACAGUCCGACGAUCGUUGUACUACUACUCUUCAAUUGUACUGUGCAGGGAAGUUGGGGGAACAGUUCAUACUAUAGAGAGUUACAGUUUAGAUGUAUGUGUAAAUCGAUUAGCUAUUUAUCCAACUACUGUAUACAACAGAGGAUUGAGCAUCA
B21: chr5:132696315:132696416:-|3pUTR|ENSG00000131437|msi1|total|mutant (ssRNA)
RNA: B20 RNA with U83C, A84C, U98C, A99C, U119C, A120C
B22: chr11:70485313:70487720:-|CDS|ENSG00000162105|control|control|control (ssRNA)
RNA: GGGAGUUCUACAGUCCGACGAUCUGGGGCGACGUCACAGAGAUCAAAAGCCCGAUUCUCUCAGGCCCAAAGGCAAACGUUAUUAGUGAAUUGAACUCUAUCCUACAGCAAAUGAACCGAGAGAAAUUGGCAAAGCCGGGGGAACAACAGAGGAUUGAGCAUCA

Positions count from the first letter of the chain named. Over roughly 5,800 sequences, “enrichment r” has its median near 0.54; the highest 2% begin near 16. Many of the other results were omitted from the sample, so the highest values are more common in it than they were.

Chain of MSI1 full-length (Q61474 whole entry): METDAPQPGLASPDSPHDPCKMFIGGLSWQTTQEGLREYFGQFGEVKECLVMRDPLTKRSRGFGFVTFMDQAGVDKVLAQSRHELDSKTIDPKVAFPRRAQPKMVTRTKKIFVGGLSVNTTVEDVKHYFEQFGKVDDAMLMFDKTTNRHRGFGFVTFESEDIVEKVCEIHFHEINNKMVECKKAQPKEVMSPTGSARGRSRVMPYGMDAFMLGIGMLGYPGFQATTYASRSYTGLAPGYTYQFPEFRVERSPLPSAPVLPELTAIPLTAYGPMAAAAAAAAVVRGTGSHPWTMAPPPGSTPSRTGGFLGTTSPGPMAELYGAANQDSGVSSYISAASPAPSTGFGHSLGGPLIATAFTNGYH

This experiment concerns the target MSI1 full-length (mouse, UniProt Q61474 1-362). The experiment in a line: nsRBNS (natural sequence RNA bind-n-seq); RBNS binding buffer (assumed for nsRBNS): 25 mM Tris pH 7.5, 150 mM KCl, 3 mM MgCl2, 0.01% Triton X-100, 500 ug/ml BSA, 20 U/ml SUPERase-In, 4 C; UNK is unkempt and MSI1 is Musashi-1; names of the RNAs are library labels; protein concentration not given here; high values mean tight binding.
Turning to B1, the binding signal was determined as 0.347 enrichment R.

As for B2, the binding signal is 1.88 enrichment R.

B3 registered a binding signal of 0.411 enrichment R.

For B4, the binding signal was found to be 0.451 enrichment R.

Take B5: the binding signal stood at 1.38 enrichment R.

Turning to B6, the binding signal was found to be 3.3 enrichment R.

On to B7, for which the binding signal stood at 0.297 enrichment R.

The molecule B8 came in with a binding signal of 0.83 enrichment R.

In turn, B9 yielded a binding signal of 0.549 enrichment R.

With B10, the binding signal was determined as 6.36 enrichment R.

Consider B11, for which the binding signal came out at 0.337 enrichment R.

Molecule B12 returned a binding signal of 0.818 enrichment R.

For B13, the binding signal came to 51.5 enrichment R.

Molecule B14 returned a binding signal of 28.2 enrichment R.

For B15, the binding signal amounted to 0.424 enrichment R.

In the case of B16, the binding signal amounted to 33.5 enrichment R.

Molecule B17 returned a binding signal of 0.612 enrichment R.

In turn, B18 came in with a binding signal of 1.46 enrichment R.

The molecule B19 displayed a binding signal of 1.51 enrichment R.

As for B20, the binding signal was determined as 19.9 enrichment R.

For the molecule B21, the binding signal is 0.609 enrichment R.

The molecule B22 had a binding signal of 0.762 enrichment R.

For the origin of these results see PMC12136788.
